IL-1B inflam inh: blocks inflammasome-driven IL-1 beta release. THP-1 LPS/ATP IL-1B secretion, AlphaLISA, 16 h; stronger effect = lower value. actives 4.7% (n = 360,000). AID 743279. activity change, % at 57.5 µM; in the data active = activity change below about -50%; inconclusive = mostly about -30% to -49%
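THP-1 cells pretreated 1 hr with compounds (up to 57.5 uM final), then stimulated with LPS (250 ng/mL final) plus ATP (1.25 mM final); secreted IL-1B measured by AlphaLISA after 16 hr, decreased signal indicating inhibition.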
HT1080 IDH1KD tx: toxicity to HT-1080 IDH1 knockdown cells (counter line). HT-1080 IDH1 knockdown viability, ATP luminescence, 48 h. Potency, µM (titrated, usually from 46.1 µM), inactives show top-dose activity, negative = toxicity, most hits filed as cytotoxic. actives 2% (n = 360,000);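 note: potency is the fitted concentration of half-maximal effect; 0% = DMSO wells and -100% = cell-free medium wells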
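IDH1KD HT-1080 cells, 750/well, RPMI + 5% FBS; compound pinned after 2 h settling; 48 h, 37 °C; CellTiter-Glo luminescence; % activity normalised to DMSO and no-cell wells; curves fitted, classed by r2 and efficacy.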
HT1080NT lethal: kills 2HG-producing HT-1080-NT fibrosarcoma cells; actives 1.6% (n = 360,000); Potency, µM (titrated, usually from 46.1 µM), without a hit: at the top dose activity, negative = less viability, actives largely listed as cytotoxic; HT-1080-NT fibrosarcoma viability, CellTiter-Glo ATP luminescence, 48 h;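 note: NT is the 2HG producing partner of a matched IDH1 knockdown line; potency is the fitted concentration of half-maximal effect; 0% = DMSO-treated cells and -100% = media-only wells without cells; nearly all actives have a fitted effect of over 55% in size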
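Compounds were tested in concentration-response format on HT-1080-NT cells for 48 hours at 37 degrees C. Cell viability came from CellTiter-Glo luminescence; curves were classified by r2, response magnitude and activity.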
ELG1 repair inh: blocks ELG1-dependent DNA repair in HEK293T cells; HEK293T ELG1-luciferase reporter, luminescence, 16 h; DNA damage induced by 5-fluorouridine; Potency, µM (series often up to 46.1 µM), inactives show top-dose activity change, negative = inhibition, hits mostly inhibitors; actives 2.3% (n = 330,000); note: potency is the fitted concentration of half-maximal effect; nearly all actives have a fitted effect of over 55% in size
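In this reporter screen, reduction of luminescence relative to DMSO vehicle indicated activity. Compounds and 5-fluorouridine were added together to 2,000 cells per well, incubated for 16 hr at 37 °C, then developed with ONE-Glo.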
DT40 TDP1 no CPT: qHTS for Inhibitors of human tyrosyl-DNA phosphodiesterase 1 (TDP1): qHTS in cells in absence of CPT; DT40 Tdp1-/- hTDP1 cells, no CPT, ATP luminescence, 48 h; Potency, µM (series often up to 46.2 µM), for inactives: at the highest dose activity change, negative = growth inhibition, actives largely listed as inhibitors; actives 15% (n = 420,000); note: potency is the fitted concentration of half-maximal effect; nearly all actives have a fitted effect of over 55% in size
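No-CPT arm: Tdp1-/-;hTDP1 DT40 cells (400/well) plus compounds, incubated ≥48 hr at 37 °C. Readout CellTiter-Glo luminescence.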
DT40 TDP1 CPT: growth inhibition of DT40 Tdp1-/-;hTDP1 cells with camptothecin (screen for TDP1 inhibitors); chicken DT40 Tdp1-/-;hTDP1 cells + 20 nM CPT, ATP luminescence, 48 h; AID 686979; actives 12% (n = 420,000); Potency, µM (titrated, usually from 46.2 µM), for the others: at the highest dose activity change, negative = growth inhibition, most hits filed as inhibitors; note: potency is the fitted concentration of half-maximal effect; nearly all actives have a fitted effect of over 55% in size
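Cell growth measured by CellTiter-Glo luminescence after a minimum 48 h, 37 C compound exposure with 20 nM CPT in Tdp1-knockout DT40 cells stably expressing hTDP1, seeded 400/well; qHTS titration format.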
* hit, by the source's call; ? = inconclusive; . = not tested or not shown; ! = not confirmed by another sample. Most compounds without a hit are left out; they make up all but 19% or so of the library. Unless noted, calls come from the whole dose curve; as a rule, active = well fitted curve in the direction sought with a large enough effect; inconclusive = small, poorly fitted or top-dose-only effect, or another doubt; inactive = no such curve, though single readings can be large; an effect the other way counts as inactive or inconclusive. Unless noted, % is set by controls: 0 for no effect and ±100 for the full control effect.

SMILES | IL-1B inflam inh | HT1080 IDH1KD tx | HT1080NT lethal | ELG1 repair inh | DT40 TDP1 no CPT | DT40 TDP1 CPT
Cc1ccc(NC(=O)CCS(=O)(=O)c2cccc3nonc23)cc1 | -12 | -8% | 7% | 13% | 0% | -9%
COc1ccc(N2CCN(C(=O)CCC(=O)c3cc(C)sc3C)CC2)cc1 | -27 | 5% | 0% | -12% | 16µM* | ?
Cc1cc2oc3ccc(NCCCn4ccnc4)cc3c(=O)c2cc1C | 14 | ? | ? | . | 15µM* | ?
Fc1ccc2cnc(CCO[C@H]3CCCCO3)cc2c1 | -15 | -7% | -10% | ? | -5% | -20%
CCOC(=O)C1=NN(C(=O)c2ccccc2)C(O)(c2ccc(C)cc2)C1 (stereo unspecified) | 18 | 12% | -4% | -1% | 26µM* | ?
COCCCNC(=O)c1c(NC(=O)Cc2coc3cc(C)ccc23)sc2c1CCCC2 | . | . | . | . | 16µM* | 16µM*
O=C(NCc1ccccc1)c1cc(C2COCCN2C(=O)C2CC2)on1 (stereo unspecified) | -4 | -46% | 2% | . | 5% | -9%
CSc1cccc(NC(=O)C2CCCN(S(=O)(=O)c3ccc(F)cc3)C2)c1 (stereo unspecified) | -15 | ? | -30% | 21µM* | 8.2µM* | 10µM*
Cc1ccc(C(=O)Nc2ccc(S(=O)(=O)NC3=NCCCCC3)cc2)cc1S(=O)(=O)N1CCOCC1 | 0 | -4% | -2% | ? | -5% | ?
O=C(c1cccc(S(=O)(=O)Nc2ccc(F)cc2)c1)N1CCCC1 | 2 | -3% | -3% | 6% | -13% | -2%
O=C(Nc1ccc(N2CCCC2)c(Cl)c1)c1ccco1 | ? | -17% | 0% | ? | ? | ?
CCNC(=O)NC(=O)COC(=O)c1ccccc1SCC(=O)NC(=O)NCC | 40 | 29µM* | -7% | ? | 15µM* | 21µM*
CCN(CC)CCNC(=O)C1(O)c2cc(Br)ccc2NC(=O)N1c1ccccc1 (stereo unspecified) | 0 | 0% | 5% | 1% | 15% | 3%
Cc1ccc(S(=O)(=O)N2CCOCC2)cc1NC(=O)COC(=O)CCc1c[nH]c2ccccc12 | -3 | -2% | 0% | -10% | ? | ?
CCc1ccc(C(C)NC(=O)c2cc(C)oc2C)cc1 (stereo unspecified) | -2 | 8% | -1% | -7% | 23µM* | 21µM*
O=C(COC(=O)c1ccc(Cl)nc1)Nc1ccc(S(=O)(=O)N2CCCC2)cc1 | 14 | 5% | 10% | 10% | 0% | -13%
CCCOc1ccc(C2C(=O)N(C3CCCCCC3)CC(=O)N2CCC)cc1OC (stereo unspecified) | . | . | . | . | ? | 23µM*
COc1ccc(N/C(C)=C/C(=O)c2ccccc2)cc1 | -1 | 4% | 2% | ? | -21% | -22%
CSc1nc(N)nc(SCC(=O)C(C)(C)C)c1C#N | -14 | -2% | 3% | ? | 23µM* | ?
Cc1[nH]c2ccccc2c1/C=N/NC(=S)NC(C)C | -30 | ? | ? | -4% | ? | ?
O=C(CSc1nc(-c2ccccc2)cc(=O)[nH]1)N1CCc2ccccc21 | 9 | ? | -15% | -3% | 16µM* | 21µM*
Cc1cc2oc3ccc(NCCCN4CCOCC4)cc3c(=O)c2cc1C | -6 | 18% | 18% | . | 13µM* | 10µM*
O=C(O)C1CCN(S(=O)(=O)c2ccc(N3CCOCC3)c([N+](=O)[O-])c2)CC1 | -13 | 14% | -7% | -13% | ? | -4%
CCOc1ccc(-n2ccnc2SCC(=O)Nc2ccc3c(c2)OCO3)cc1 | . | . | . | . | -21% | 4%
CCOC(=O)C1CCCN(CC(=O)Nc2c(C(=O)OC)[nH]c3ccc(C)cc23)C1 (stereo unspecified) | 59 | -7% | -5% | ? | 23µM* | ?
SMILES | IL-1B inflam inh | HT1080 IDH1KD tx | HT1080NT lethal | ELG1 repair inh | DT40 TDP1 no CPT | DT40 TDP1 CPT
Cc1cc(C)c(NC(N)=S)c(C)c1 | -11 | 18% | 14% | 14% | 7% | 6%
COc1ccc2[nH]c(C(=O)O)c(NC(=O)c3cc(OC)c(OC)c(OC)c3)c2c1 | 38 | 2% | 3% | 6% | 20% | 24%
Cc1ccc(CNC(=O)c2cc3c(s2)-c2ccc(Cl)cc2SC3)cc1 | . | . | . | . | -26% | ?
CCOCCn1c(=NC(=O)c2ccc3c(c2)OCCO3)sc2cc(OCC)ccc21 | . | . | . | . | 15µM* | ?
Nc1c2c(nc3ccccc13)CCCC2 | -18 | 0% | -1% | ? | 18µM*! | 17µM*!
CCOC(=O)[C@]12CCC=C1N(Cc1ccc3c(c1)OCO3)C(=O)[C@H](CC(=O)NCc1cccc3ccccc13)C2 | -60* | ? | ? | . | ? | ?
COc1ccc(S(=O)(=O)NCc2ccncc2)cc1NC(=O)c1ccccc1F | 0 | -11% | -14% | -6% | -26% | ?

Assay outcomes deposited in PubChem by National Center for Advancing Translational Sciences (NCATS).
